An excerpt weighted towards active compounds, which were near 11% of everything screened.
G9a block – G9a (human) methyltransferase inhibition; AID 504332; G9a H3K9 monomethylation, AlphaScreen, 2 h; Q96KQ7; 8.8% of 350,000 active; Potency, µM (titrated, usually from 102 µM), for inactives: at the top dose activity, negative = inhibition, usual class: inhibitors; note: % is set by controls: 0 for no effect and ±100 for the full control effect; nearly all actives have a fitted effect of over 75% in size
Target sequence (Q96KQ7 913-1193 limits assumed): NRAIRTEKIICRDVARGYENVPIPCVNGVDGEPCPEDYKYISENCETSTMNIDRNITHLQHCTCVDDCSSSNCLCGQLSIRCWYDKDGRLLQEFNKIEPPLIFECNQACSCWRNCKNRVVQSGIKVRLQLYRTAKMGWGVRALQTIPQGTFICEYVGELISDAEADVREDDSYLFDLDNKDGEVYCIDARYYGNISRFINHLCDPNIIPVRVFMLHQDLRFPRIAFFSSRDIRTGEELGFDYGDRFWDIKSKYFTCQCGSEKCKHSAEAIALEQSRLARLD
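Signal arises when biotinylated H3K9 peptide, once monomethylated, bridges streptavidin donor and antibody-captured acceptor beads. Enzyme at 20 nM was preincubated 15 min with test compounds; peptide 500 nM and SAM 20 uM then reacted for 2 h.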
BAZ2B block – inhibitors of human BAZ2B bromodomain | Potency, µM (series often up to 114 µM), without a hit: at the top dose activity change, negative = inhibition, hits mostly inhibitors | Q9UIF8 | 4.4% of 360,000 active | AlphaScreen BAZ2B-H3K14Ac peptide displacement; note: % is set by controls: 0 for no effect and ±100 for the full control effect; nearly all actives have a fitted effect of over 60% in size
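Multi-concentration screen (max 110 uM) measuring displacement of acetylated histone H3 peptide from BAZ2B by AlphaScreen, using 50 nM protein, 50 nM peptide and 10 ug/mL streptavidin donor plus Ni-chelate acceptor beads.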
HP1b chromo inh – inhibitors of HP1-beta chromodomain binding to methylated histone tails. P83916. AlphaScreen HP1-beta / biotin-H3K9me3 peptide binding. Potency, µM (doses to about 114 µM), for the others: at the highest dose activity change, negative = inhibition, hits mostly inhibitors. 0.56% of 390,000 active; note: nearly all actives have a fitted effect of over 70% in size
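AlphaScreen: HP1-beta (50 nM) preformed 30 min with biotin-H3(1-18)K9me3 peptide (50 nM) in PBS pH 7.4, 0.01% Tween-20. Compound added for 30 min at RT, then streptavidin donor/nickel chelate acceptor beads (10 ug/mL) for 30 min.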
VDR inhibitor – blocks the human vitamin D receptor | 0.93% of 400,000 active | Potency, µM, for the others: max response, negative = inhibition, actives largely listed as inhibitors | P11473 | VDR-SRC2-3 peptide fluorescence polarization, 2 h; note: % is set by controls: 0 for no effect and ±100 for the full control effect
Target sequence (P11473 whole entry, looked up): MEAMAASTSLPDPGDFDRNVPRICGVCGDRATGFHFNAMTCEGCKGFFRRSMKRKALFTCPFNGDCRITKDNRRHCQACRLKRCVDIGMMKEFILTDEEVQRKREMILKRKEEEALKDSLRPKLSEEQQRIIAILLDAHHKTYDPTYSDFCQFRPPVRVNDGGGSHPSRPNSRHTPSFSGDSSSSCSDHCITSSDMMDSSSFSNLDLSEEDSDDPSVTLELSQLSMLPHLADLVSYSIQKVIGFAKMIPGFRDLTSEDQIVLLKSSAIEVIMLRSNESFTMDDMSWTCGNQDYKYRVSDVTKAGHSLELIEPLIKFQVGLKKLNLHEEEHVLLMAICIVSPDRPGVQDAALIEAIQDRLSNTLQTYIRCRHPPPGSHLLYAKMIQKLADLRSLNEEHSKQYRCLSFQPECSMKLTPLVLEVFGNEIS
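VDR–SRC2-3 interaction, FP format. Cmpds 23 nl via pintool, brief spin, 2 h ambient incubation.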
JMJD2A Tudor – JMJD2A Tudor domain (human) inhibition; AID 504339; AlphaScreen JMJD2A-Tudor / H3K4me3 peptide binding; 4.4% of 390,000 active; Potency, µM (top dose mostly 114 µM), without a hit: at the highest dose activity change, negative = inhibition, usual class: inhibitors; note: % is set by controls: 0 for no effect and ±100 for the full control effect; nearly all actives have a fitted effect of over 50% in size
PLK1 PBD block – blocks phosphopeptide binding to human PLK1 polo-box domain; 2.8% of 360,000 active; AID 720504; Potency, µM, for the others: max response, negative = inhibition, most hits filed as inhibitors; P53350; Plk1 PBD binding of FITC phosphopeptide, fluorescence polarization; note: series mostly up to about 57 µM; % is set by controls: 0 for no effect and ±100 for the full control effect; nearly all actives have a fitted effect of over 65% in size
* hit, by the source's call; ? = inconclusive; . = no result given; [ ] = another dose, or the depositor's remark. Calls come from the whole dose curve; as a rule, active = well fitted curve in the direction sought with a large enough effect; inconclusive = small, poorly fitted or top-dose-only effect, or another doubt; inactive = no such curve, though single readings can be large; an effect the other way counts as inactive or inconclusive. Potency is the fitted concentration of half-maximal effect.

SMILES | G9a block | BAZ2B block | HP1b chromo inh | VDR inhibitor | JMJD2A Tudor | PLK1 PBD block
CN(C)c1ccc(NC(=S)Nc2ccc3c(c2)c(=O)n(C)n3-c2ccc(C(C)(C)C)cc2)cc1 | . | . | . | . | . | 26.7µM*
CCc1ccc(NC(=O)Cn2cnc3c(=O)n(C)c(=O)n(C)c32)cc1 | ? | -16.0% | 21.8% | -6.0% | -6.8% | -5.7%
CCC12CN3CCN(CC(C3)/C1=N\NC(=O)c1ccc(F)cc1)C2 | 31.1%[59 µM] | -10.8% | -14.9% | ? | ? | 21.2µM*
O=C(NNS(=O)(=O)c1ccc(Cl)cc1)c1sccc1-n1cccc1 | ? | -35.6% | -4.3% | 0.4% | 12.6µM* | -10.2%
COc1cc(/C=C2/C(=O)NN(c3ccc(Cl)cc3)C2=O)cc(Br)c1O | . | 44.7µM* | ? | 70.8µM* | 39.8µM* | ?
CN(C)c1ccc(NC(=O)Cn2c(SCc3ccccc3F)nc3cccnc32)cc1 | 3.16µM* | -10.0% | 15.7% | 3.6% | -13.9% | .
CC(C)(C)c1ccc(S(=O)(=O)NCC(=O)Nc2sc3c(c2C(N)=O)CCCC3)cc1 | 50.1µM* | 2.0% | -6.2% | -6.7% | -28.8%[11.4 µM] | 26.7µM*
Cc1ccc(CNC(=O)C2CCC(CNS(=O)(=O)c3ccc4c(c3)CCCC(=O)N4)CC2)cc1 (stereo unspecified) | 8.8%[59 µM] | 0.0% | 11.4% | -4.4% | -14.6% | .
Cc1oc2c(O)c(O)ccc2c(=O)c1-c1ccccc1 | ? | ? | 17.0% | 6.2% | 8.91µM* | -7.9%
CN(C)/C=N/C(=S)Nc1ccc(Cl)cc1 | -4.6% | -24.7% | 4.7% | -11.6% | -23.5% | -9.5%
Cc1ccc(C(=O)c2oc3ccccc3c2NC(=O)C(C)Oc2ccccc2Cl)cc1 (stereo unspecified) | 2.2%[59 µM] | 2.6% | 34.7% | -10.6% | 8.2% | .
CCc1ccc2ncc3c(-c4ccc(F)cc4)nn(CC(=O)NCc4ccccc4)c3c2c1 | -0.8%[59 µM] | -10.4% | 27.9% | 6.1% | -10.0% | .
COc1ccc(C)cc1NCc1ccc([N+](=O)[O-])cc1 | -0.8%[0.501 µM] | 39.8µM* | ? | -14.0% | 50.1µM* | -1.0%
CCC(Sc1nc(N)cc(N)n1)C(=O)O (stereo unspecified) | 12.7%[59 µM] | -1.8% | 49.3% | 17.1% | -6.1% | -11.5%
COCCNC(=O)c1ccc2nc(CCc3ccccc3)oc2c1 | 6.6%[59 µM] | -7.5% | 49.5%[57 µM] | 0.5% | -3.2% | .
Cn1cccc1/C=N/n1c(-c2ccccc2)n[nH]c1=S | 2.1%[0.501 µM] | ? | ? | 21.0% | 3.55µM* | ?
Cc1ccc(C)c(N2CC(C(=O)O)CC2=O)c1 (stereo unspecified) | . | -7.5% | 26.1% | -1.1% | 2.1% | -14.8%
[O-][n+]1cccc2c(Br)cc(Br)c(O)c21 | 50.1µM* | . | 8.1% | 3.5% | -27.1% | ?
CN(CC(=O)Nc1ccc(F)c(F)c1)S(=O)(=O)c1cccc2cccnc12 | 5.6% | -1.1% | 20.4%[57 µM] | 2.8% | -10.2% | -5.2%
CC(Oc1ccccc1)C(=O)Nc1nc2ccc(S(N)(=O)=O)cc2s1 (stereo unspecified) | -42.1%[59 µM] | -2.0% | 28.4%[57 µM] | 0.6% | -5.2% | .
CCCNC(=O)c1ccc(Cl)cc1Cl | 50.1µM* | 4.8% | 25.2%[57 µM] | -12.2% | 10.7% | -14.2%
CC1CCN(S(=O)(=O)c2cccc(-c3nnc(-c4cccnc4)o3)c2)CC1 | 22.3%[59 µM] | 0.1% | -10.2% | ? | 28.2µM* | 15µM*
c1ccc(NC2=NCCN2CC2CCCCCC2)cc1 | -9.0%[2.33 µM] | 0.3% | 30.7% | -20.6% | -4.3% | -1.4%
Cc1cc(O)c2c(C)c(CC(=O)N3CCCCC3)c(=O)oc2c1 | ? | -2.0% | 35.4% | 24.9% | 0.7% | .
CCCCCOc1ccccc1CN1C(=O)C(=O)c2cc(C)ccc21 | 8.91µM* | 6.31µM* | ? | ? | 17.8µM* | .
SMILES | G9a block | BAZ2B block | HP1b chromo inh | VDR inhibitor | JMJD2A Tudor | PLK1 PBD block
Oc1ccc(Nc2nc(-c3ccccc3)nc3ccccc23)cc1 | -0.7% | ? | 3.4% | -21.1% | -26.4% | 3.0%
Cc1ccc(CNc2ccc3c(c2)ncn3C(C)C)cc1 | 11.2µM* | 35.5µM* | 8.5% | 1.0% | ? | -0.4%
O=C(COC(=O)CCc1nc2ccccc2s1)NC(=O)NCc1ccco1 | -1.4% | 50.1µM* | -9.5% | -4.2% | -33.0% | -15.6%
CCOc1ccc(-c2nn(-c3ccccc3)cc2/C=C2\SC(=S)N(C3CCS(=O)(=O)C3)C2=O)cc1 (stereo unspecified) | ? | -25.2% | -15.9% | -26.3% | -33.3% | ?
COC(=O)[C@@]1(Cc2ccc(F)cc2)[C@H]2C(CC(=O)C(=O)N3CCCC3)C(=O)C[C@H]2CN1C(=O)c1ccccc1 (stereo partly specified) | . | . | . | . | . | -13.9%
Cc1cc(C)cc(N(CC(=O)NCC2CCCO2)C(=O)CN2C(=O)COc3ccccc32)c1 (stereo unspecified) | 6.1%[12.7 µM] | 5.3% | -18.7% | -18.5% | ? | 29.9µM*
COc1cccc(NC(=O)CN(C)CC(=O)Nc2ccc(C)c(S(=O)(=O)N3CCOCC3)c2)c1 | . | . | 13.4% | 20.7% | -30.8% | 3.3%
CCS(=O)(=O)C1=NN2C(=N)/C(=C\c3ccc(OCCOc4cccc(OC)c4)c(OC)c3)C(=O)N=C2S1 | 56.2µM* | 35.5µM* | 5.3% | -17.5% | 56.2µM* | 23.8µM*
O=C(CSc1nnc(CCc2ccccc2)n1-c1ccc(Cl)cc1)c1ccccc1 | 11.2µM* | -32.3% | 1.9% | -14.9% | -32.9% | -0.8%
CCOC(=O)c1c(NC(=O)c2cc(-c3ccccc3OC)on2)sc(C)c1C | 2.82µM* | -2.7% | ? | 79.4µM* | -18.4% | .
COc1ccc(/C=C/C(=O)NC(=S)NN2CCCCC2c2cccnc2)cc1OC (stereo unspecified) | 31.6µM* | -38.1% | 6.0% | 2.7% | -8.8% | ?
O=C(Cc1sc(-c2ccccc2)nc1-c1ccccc1)Nc1ccccc1 | 12.2%[12.7 µM] | -3.8% | 25.6% | 7.9% | -11.2% | -4.1%
O=C(Nc1ccc2nccnc2c1)c1cnccn1 | 4.6%[59 µM] | -2.4% | -8.6% | -15.5% | ? | ?
CCn1nc(C(=O)OC(C(=O)c2c[nH]c3ccccc23)c2ccccc2)c2ccccc2c1=O (stereo unspecified) | -39.8%[59 µM] | -7.0% | -4.8% | 5.9% | -29.1% | 11.5%
CN(Cc1cc2ccccc2[nH]c1=O)C(=O)c1cccs1 | -0.6% | 9.5% | 27.9% | -8.4% | -14.7% | -13.7%
Nc1nnc(Cc2ccc(F)cc2)s1 | . | -7.3% | 29.0% | 1.0% | -5.0% | -3.8%
Cc1oc(-c2ccc(C(=O)Nc3ccc(F)cc3)cc2)nc1COc1ccccc1 | -13.4%[59 µM] | -3.3% | 44.3% | 20.2% | -17.2% | .
Cc1cc2oc(=O)cc(CN(C)Cc3ccccc3)c2cc1C | . | . | . | . | . | 0.4%
O=C(NNS(=O)(=O)c1ccccc1)c1sccc1-n1cccc1 | -11.1% | ? | 33.7% | -4.9% | -10.4% | -5.7%
Cc1occc1C(=O)NNC(=O)Cc1ccccc1 | 0.199µM* | 1.1% | 18.6% | -15.5% | -8.1% | -8.6%
O=C(CN1CCCC1)N1CCCC(c2ccc(F)cc2)c2ccc(F)cc21 (stereo unspecified) | 28.2µM* | -37.0% | ? | -8.5% | 0.891µM* | 6.0%
Cc1ccc(S(=O)(=O)N(C)S(=O)(=O)c2ccc(C#N)cc2)cc1 | 44.7µM* | -1.9% | . | . | . | .
O=C(O)COn1c(-c2ccccc2)nc2ccc([N+](=O)[O-])cc21 | 44.7µM* | 50.1µM* | 10.6% | -0.7% | ? | ?

Screening results: PubChem, National Center for Advancing Translational Sciences (NCATS)
